Screening results: PubChem, The Scripps Research Institute Molecular Screening Center
ssDAF-12 act = activators of S. stercoralis DAF-12 nuclear receptor; HEK293 ssDAF-12/GRIP1 lit1-tk-luc reporter, luminescence; % of 3 µM dafachronic acid response; activation, % at 6.8 µM; 370,000 compounds, 1% hits; AID 652126;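 active means activation above the mean over all tested compounds plus 3 SD, cut at about 0.9% in these data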;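 further: 0% = DMSO-only wells and 100% = 3 µM delta7-dafachronic acid wells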
hgDAF12 agonist = activates the H. glycines DAF-12 receptor ligand-binding domain; HEK293 GAL4-hgDAF12 UAS-luciferase reporter, agonist luminescence; normalized to butyrate control; activation, % at 6.8 µM; 370,000 compounds, 1.8% hits;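 active means activation above a cutoff set at the mean of all screened compounds plus 3 SD, cut at about 10% in these data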;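 further: 0% = DMSO wells and 100% = sodium butyrate wells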
hcDAF-12 act = activators of H. contortus DAF-12 nuclear receptor; 370,000 compounds, 1.4% hits; activation, % at 6.8 µM; HEK293 hcDAF-12 lit1-tk-luc reporter, luminescence; 0% DMSO, 100% Δ7-dafachronic acid;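 active means activation above the mean of all tested compounds plus 3 SD, cut at about 5.5% in these data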;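 further: 100% = response to 3 µM Δ7-dafachronic acid high control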
DAX1 inh-1 = NR0B1 (DAX1) inhibition; inhibition, % at 6.75 µM; HEK293 Gal4-DAX1 luciferase reporter, luminescence; 340,000 compounds, 0.99% hits; P51843;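 active means inhibition above the mean over all tested compounds plus 3 SD, cut at about 4.2% in these data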;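 further: 0% = DAX1-transfected cells with DMSO and 100% = empty-vector control cells with DMSO; inhibition shows as a rise in luminescence from relieved DAX1 repression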
Target sequence (P51843 207-470 limits assumed): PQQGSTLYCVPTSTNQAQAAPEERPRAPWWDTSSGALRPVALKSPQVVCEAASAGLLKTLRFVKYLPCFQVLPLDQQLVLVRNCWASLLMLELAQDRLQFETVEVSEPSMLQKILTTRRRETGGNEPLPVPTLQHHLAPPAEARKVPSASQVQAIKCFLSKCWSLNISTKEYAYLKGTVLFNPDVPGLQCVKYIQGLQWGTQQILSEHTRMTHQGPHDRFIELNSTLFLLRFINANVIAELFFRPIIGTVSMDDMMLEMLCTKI
DAX1 inh-2 = inhibitors of DAX1 repression of SF-1 activated StAR promoter; HEK293T StAR-luciferase reporter, SF-1/DAX-1 repression relief; inhibition, % at 6.8 µM; 370,000 compounds, 1.1% hits; AID 652010;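 active means inhibition above the mean over all tested compounds plus 3 SD, cut at about 3.6% in these data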;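 further: 0% = DAX-1 cells with DMSO and 100% = cells lacking DAX-1 with DMSO; higher inhibition means more luminescence from relief of DAX-1 repression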
Numbers without * were called inactive; x = not tested or not shown. Rows were chosen to be rich in hits. Some 4.1% of all compounds tested hit in one or more screens of this group.

SMILES	ssDAF-12 act	hgDAF12 agonist	hcDAF-12 act	DAX1 inh-1	DAX1 inh-2
CC(=O)N/C(=C\c1ccccc1)C(=O)OCC(=O)c1c(N)n(CC(C)C)c(=O)n(C)c1=O	-1	-1	-1	4.4*	1
COc1ccc(N=Cc2ccccc2O)cc1	0	2	3	1	0
O=C1CCC[C@H]2C[C@H](NCc3ccccc3F)CC[C@]23CCCN13	-1	0	0	x	x
COc1ccc(NC(=O)O/N=C/c2c(C)nn(C(C)(C)C)c2C)cc1	-1	-1	-1	6.3*	1
O=c1c2ccccc2nc2ccc(NCc3ccco3)nn12	0	9	3	5.2*	3
O=C(CSc1nnc(-c2ccco2)n1-c1ccc(Cl)cc1)Nc1ccc(S(=O)(=O)Nc2nccs2)cc1	-1	-1	0	x	1
Cc1nc2c(Cl)cccc2c2c1CC(CBr)O2 (centres undefined)	-2	-1	-2	-1	0
CCOC(=O)C1(Cc2ccccc2)CCCN(C(=O)COc2ccccc2OC)C1 (centres undefined)	0	8	1	4.3*	3
O=C(c1cc2cc(Cl)ccc2oc1=O)N1CCOCC1	-1	0	-1	-1	0
COc1ccc(C(=O)OCC(=O)c2c[nH]c3ccccc23)cc1OC	0	2	3	0	-2
CCn1cc(Br)c(C(=O)Nc2ccc(F)c(Cl)c2)n1	1.7*	10	3	2	0
Cc1ccc(-c2cc(C(=O)NN=Cc3cccc(OCc4ccccc4)c3)[nH]n2)cc1C	-1	2	-3	x	0
O=C(OC12CCCN(C1)/C(=C/c1ccncc1)C2)c1ccc(F)cc1 (centres undefined)	-2	-1	-3	x	-2
CCC(C)N(C(=O)CSc1nnc(-c2ccco2)n1C)C1CCS(=O)(=O)C1 (centres undefined)	-1	2	-1	4.6*	-1
COC(=O)c1cccc(Cn2ccc3ccc(-c4ccc5ccn(C(=O)c6ccc(C)cc6)c5c4)cc32)c1	-1	-2	0	x	-1
CC(=O)n1cc(C2C(=O)CC(C)(C)CC2=O)c2ccccc21	1.4*	-1	6.3*	2	2
COc1ccc(Nc2cc(Nc3ccccc3)ncn2)cc1	0	6	6.0*	1	1
CC(C)NC(=O)c1cc2ccccc2o1	-1	2	-2	5.1*	0
CCCC1CCC2(CCCN2CCOC(=O)Nc2ccc(Br)cc2)CC1 (centres undefined)	-1	2	2	x	x
CCCC(C)NC(=O)COC(=O)c1cccc(NS(C)(=O)=O)c1 (centres undefined)	0	2	-1	4.6*	0
CCN(CCN(C)C)C(=O)Cn1ncc2c1-c1cc(C)ccc1OC2	-1	2	-1	5.6*	0
CC(=O)Nc1cccc(NC(=O)c2cc3ccccc3o2)c1	1	8	2	2	2
Cc1ccc(S(=O)(=O)NN=C2CCc3ccccc32)cc1	1.6*	5	4	1	0
Cc1nnc(N2C(=O)C(O)=C(C(=O)c3ccco3)C2c2ccc(F)cc2)s1 (centres undefined)	-1	2	-1	0	-1
COC(=O)CCN(C(=O)c1ccc2c(c1)OCO2)c1ccccn1	-1	0	-1	0	1
SMILES	ssDAF-12 act	hgDAF12 agonist	hcDAF-12 act	DAX1 inh-1	DAX1 inh-2
C=CCNC(=O)c1ccc(CSc2nc3ccccc3s2)cc1	0	1	5.7*	0	-3
Cc1cc(C)nc(/N=C(\N)N2CCc3ccccc32)n1	-1	11*	1	1	1
O=C1COc2ccc(C(=O)COC(=O)c3ccc4ccccc4n3)cc2N1	0.9*	2	4	1	-1
COc1ccc(OC)c(S(=O)(=O)NCC2CCN(C(=O)C(=O)c3cc4ccccc4o3)CC2)c1	-1	-2	-2	x	-1
O=c1c2ccccc2nc2ccc(NCc3cccs3)nn12	-1	6	2	4.7*	2
Cn1nnnc1SCC(=O)N1CCN(C(=O)c2ccco2)CC1	-1	2	-1	4.3*	0
O=C(OCCCCSc1nnc(-c2cccc3ccccc23)o1)c1ccc(F)cc1	-1	0	-1	x	x
CCC1=C(c2ccc(OC)cc2)CCC(C(=O)O)C1C (centres undefined)	61*	0	-1	0	0
COC(=O)[C@]12C[C@H](CC(=O)NCc3cccc4ccccc34)C(=O)N(Cc3ccco3)C1=C[C@H](C1CCCC1)O[C@@H]2C	-1	0	0	x	0
O=[N+]([O-])c1cccnc1Oc1ccc(OCc2ccccc2)cc1	0	6	-1	2	1
CCOC(=O)[C@@]12CCCC3=C1N(CCC3)C(=O)[C@H]2CC(=O)N1CCSCC1	-2	-1	-3	x	0
COc1ccccc1C(=O)Nc1ccccc1SC(=O)c1ccccc1OC	0	-2	4	4.3*	0
Cc1[nH]c2ccccc2c1CC(=O)Nc1ccc(Nc2cccnc2)c(Br)c1	0	2	2	x	-2
O=C(c1ccc(F)cc1Cl)N1CCC(Oc2cccnc2)CC1	-2	-2	-3	x	-1
O=[N+]([O-])c1ccc(Nc2nc(N3CCOCC3)nc(N3CCOCC3)n2)cc1	1.1*	0	0	0	0
COc1ccc2nc(NN=Cc3cccc(C)n3)cc(C)c2c1	0	0	-1	x	1
COc1ccccc1C(=O)NCCC(=O)NC1CCCCC1C (centres undefined)	-1	0	0	0	1
N#CCc1nc2n(n1)Cc1ccccc1-2	-1	-1	0	0	0
CCCCc1c(-c2ccccc2OC)ncn1Cc1ccc(C(C)(C)C)cc1	-1	-4	-2	x	-2
O=C(NS(=O)(=O)c1cccc(F)c1)[C@H]1O[C@@H](n2ccc(=O)[nH]c2=O)[C@H](O)[C@@H]1O	-1	6	-1	x	-1
COc1ccc(Cn2ccc3ccc(-c4ccc5ccn(Cc6cccc(F)c6)c5c4)cc32)cc1	0	2	-1	x	-1
COc1ccc(OCc2cccc(C(=O)Nn3cc([N+](=O)[O-])cn3)c2)cc1	0	11*	5	-4	2
COc1ccc(C2CC(C)(c3ccc(OC)cc3)Nc3ccccc3N2)cc1 (centres undefined)	-1	12*	5.7*	1	2
CC(/C=N/NC(=O)c1ccccc1F)c1ccccc1 (centres undefined)	0	11*	2	6.6*	2
Nc1nonc1-c1noc(COc2ccccc2Cl)n1	1	8	5	2	3
Cc1ccc(C(=O)N2CCC(Oc3cccnc3)CC2)c(C)c1	-2	-4	0	x	0
Cc1c[nH]c2cccc(-c3ccc4c(c3)OCO4)c12	-1	8	-1	x	0
COCc1cc(OC)nc(-c2csc(C)n2)n1	-2	1	-1	6.4*	1
O=c1cc(-c2ccccc2)oc2ccccc12	-1	7	0	6.0*	3
COc1ccc(Nc2nc(-c3ccc(OC)cc3)cs2)cc1	-1	12*	1	2	1
